Among all 46,000 compounds or so, about 900 (2%) were called active. Not shown: some 1% with an inconclusive outcome. This excerpt belongs to a sample that is enriched for actives. Unmarked numbers belong to inactive results. No stated cut-off is given here; in the data, active means ROS induction above about 79% (passing the limit was not always enough); inconclusive means no clear call, values can overlap the other calls.
Test: ROS inducers in U2OS cancer cells, primary screen, cell-based, H2DCF-DA fluorescence (AID 624156);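 further: 0% = DMSO vehicle median and 100% = reference compound median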
Conditions: at 10 µM, active compounds read high

SMILES | ROS induction (% of piperlongumine)
O=C(CCCn1c(=O)c2cccn2c2ccccc21)N1CCCCC1 | -0.17%
CC1CCCC(C)N1C(=O)c1cc2c(s1)-c1ccccc1OC2 (configuration not stated) | -1.02%
COC(=O)C1=C[C@@H](O)[C@@H](O)[C@H](O[C@@H]2O[C@H](CO)[C@@H](O)[C@H](O)[C@H]2OC(=O)/C=C/c2ccccc2)C1 | -5.34%
O=C(COC(=O)c1cc2ccccc2cc1O)c1ccc(OCc2ccccc2)cc1 | 6.42%
Cc1ccc(S(=O)(=O)N(C)C[C@H]2Oc3ccc(NC(=O)Cc4cn(C)c5ccccc45)cc3CC(=O)N([C@@H](C)CO)C[C@H]2C)cc1 | 109% (active)
COC(=O)C1=C(N)Oc2cc(C)oc(=O)c2C1c1cccnc1 (configuration not stated) | 69.7%
CC(=O)Nc1ccc(NC(=O)CN(c2ccccc2Br)S(C)(=O)=O)cc1 | -14%
CNC(=O)NC(=O)CSc1ncnc2sc(-c3ccccc3)cc12 | 5.81%
COc1ccc(NS(=O)(=O)c2ccc(OCC(F)(F)F)c(C#N)c2OCC(F)(F)F)cc1 | -8.52%
C[C@@H]1CCCCO[C@@H](CN(C)S(=O)(=O)c2cccs2)[C@@H](C)CN([C@H](C)CO)C(=O)c2cc(NC(=O)Nc3ccc(F)cc3)ccc2O1 | 55.6%
C[C@H]1CN([C@@H](C)CO)C(=O)CCCn2cc(nn2)CO[C@H]1CN(C)S(=O)(=O)c1ccc2ccccc2c1 | 9.35%
C[C@@H]1CN([C@H](C)CO)C(=O)c2cccc(NS(=O)(=O)c3ccc(Cl)cc3)c2O[C@@H]1CN(C)Cc1ccc(Oc2ccccc2)cc1 | 16.8%
COC(=O)c1ccc(-c2ccco2)n1CC(=O)NC1CCCC1 | -2.05%
C[C@@H]1CN([C@@H](C)CO)C(=O)c2cc(NC(=O)CCCN(C)C)ccc2O[C@H]1CN(C)Cc1ccccc1 | -15.8%
C[C@H]1CN([C@@H](C)CO)C(=O)c2cc(NC(=O)Cc3cn(C)c4ccccc34)ccc2O[C@@H]1CN(C)Cc1ccc(Cl)c(Cl)c1 | 118% (active)
O=C(CCc1nc(-c2ccccc2Cl)no1)Nc1ccccc1[N+](=O)[O-] | -1.7%
O=C(CCCCCCC(=O)Nc1ccccc1O)N/N=C/c1ccc(C(F)(F)F)cc1 | 7.34%
CCc1cccc(O[C@@H]2O[C@@H]3COC(c4ccccc4)O[C@H]3[C@H](O)[C@H]2NC(C)=O)c1 (some centres not stated) | -15.2%
Cc1ccc(C(=O)N/C(=C\c2ccccc2)C(=O)Nc2c(C)n(C)n(-c3ccccc3)c2=O)cc1 | 0.477%
Cn1c(=O)c2c(nc(SCC(=O)Nc3ccccc3F)n2Cc2ccccc2)n(C)c1=O | 11.1%
[N-]=[N+]=Nc1ccccc1C[C@@]1(C(=O)NCc2ccccc2)N=C(c2ccc(OCCCO)cc2)O[C@@H]1c1ccccc1 | 30.8%
Cc1cc(-c2cccs2)c2c(N)c(C(=O)c3ccccc3)sc2n1 | 95.7% (active)
O=[N+]([O-])c1ccc(NCCNc2nc3ccccc3nc2N2CCOCC2)cc1 | 61%
COc1cccc(CNC(=O)CCn2nc(-c3ccccc3)ccc2=O)c1 | -6.11%
COc1ccc(C=NCc2ccc(OC)c(OC)c2)cc1OC | 12.4%
CC1CC(NC(=S)N(C)C)CC(C)(C)C1 (configuration not stated) | -10.5%

SMILES | ROS induction (% of piperlongumine)
Cc1ccc(S(=O)(=O)N(C)C[C@@H]2Oc3ccc(NC(=O)Cn4cnnn4)cc3CC(=O)N([C@H](C)CO)C[C@H]2C)cc1 | 101% (active)
COc1ccc(C2C(C(=O)N(C)c3ccc(C(C)C)cc3)CC(=O)N2c2ccc(OC)cc2)cc1 (configuration not stated) | 16.7%
C=CCn1c2ccccc2c2nnc(SCC(=O)N3c4ccccc4Sc4ccccc43)nc21 | 11.2%
CCn1c(SCC(=O)c2ccc(OC)cc2)nnc1-c1ccccc1F | -17.9%
COc1cccc(-c2cnc3c(c2)C(=O)N([C@H](C)CO)C[C@H](C)[C@H](CN(C)Cc2ccncc2)O3)c1 | 32.7%
C=CCn1c2ccccc2c2nnc(SCCCC(=O)c3ccc(F)cc3)nc21 | 81.9% (active)
O=C(O)c1ccc(S(=O)(=O)c2ccc(Cl)cc2)cc1 | -2.87%
CC1CCN(C(=O)CCNS(=O)(=O)c2cccc3nsnc23)CC1 | -19.6%
Cc1ccc(Nc2cc(C(=O)NCC3CCCO3)c3ccccc3n2)cc1C (configuration not stated) | 1.21%
C[C@H](CO)N1C[C@H](C)[C@H](CN(C)Cc2ccccc2)Oc2ncc(-c3ccccc3)cc2C1=O | 3.81%
C[C@@H]1CN([C@H](C)CO)C(=O)c2cc(NS(=O)(=O)c3cccs3)ccc2O[C@H]1CN(C)Cc1ccncc1 | 26%
CCOC(=O)CCSc1nnc2c3ccccc3n(C)c2n1 | 39.9%
CCOC(=O)c1nnn2c3ccccc3c(=O)n(C)c12 | 38.4%
CCOC(=O)N1CCC(NC(=O)NCc2noc3ccccc23)CC1 | -11.6%
CNC[C@@H]1Oc2c(NC(=O)Nc3ccccc3)cccc2C(=O)N([C@@H](C)CO)C[C@@H]1C | -4.47%
O=C1N(CCS(=O)(=O)c2ccccc2)Cc2ccccc2[C@H]2OC(c3ccc(OCCCO)cc3)=N[C@@]12CCS(=O)(=O)c1ccccc1 | 141% (active)
O=C(N1CCCCC1)[C@@]1(CCS(=O)(=O)c2ccccc2)N=C(c2ccc(OCCCO)cc2)O[C@H]1c1ccccc1 | 97.7% (active)
c1ccc(Cn2c3ccccc3c3nnc(SCc4ccc5nonc5c4)nc32)cc1 | 21.9%
Cc1noc(C)c1NC(=O)NCc1ccc2c(c1)OCO2 | -1.2%
CC(=NCc1ccco1)C1=C(O)c2ccccc2C1=O | 146% (active)
CNC(=O)CN1C(=O)c2ccccc2S1(=O)=O | 3.08%
O=C(Nc1nccs1)C1CCCN(C(=O)c2cnn(-c3ccccc3)c2-n2cccc2)C1 (configuration not stated) | 4.87%
O=C(CSc1nc(-c2cccs2)cc(C(F)(F)F)n1)OCCCc1ccccc1 | 1.26%
O=C(N1CCCc2ccccc21)N1c2ccccc2Sc2ccccc21 | -12.4%
C[C@H](CO)N1C[C@H](C)[C@@H](CN(C)C(=O)Nc2ccc3c(c2)OCO3)Oc2c(cccc2N(C)C)C1=O | 6.93%
Cc1cccc(NC(=O)c2nnn(-c3cccc(C(F)(F)F)c3)c2N)c1 | -17.1%

SMILES | ROS induction (% of piperlongumine)
CC(C)(C)n1ncc2c(=O)n(Cc3ccc(Cl)cc3)cnc21 | -3.3%
Cc1cc(Sc2nnc(C)s2)c2ccccc2n1 | 255% (active)
C[C@@H]1CN([C@H](C)CO)C(=O)c2cccc(NS(=O)(=O)c3ccc(F)cc3)c2O[C@H]1CN(C)Cc1ccc(Oc2ccccc2)cc1 | 102% (active)
CC1CCN(S(=O)(=O)c2ccc(Cl)c(C(=O)Nc3ccccc3[N+](=O)[O-])c2)CC1 | -11.1%
Cc1cc(Nc2ccc(Cl)cc2)c2ccccc2n1 | 6.49%
CCOC(=O)c1c(C)n(C)c2ccccc12 | -3.38%
NS(=O)(=O)c1ccc(CCNC2=CC(=O)OC23CCCCC3)cc1 | -9.03%
COc1ccc(-c2cc(C(F)(F)F)nc(SCCC(=O)N(C)c3ccccc3)n2)cc1 | 33.5%
Cc1ccc(NC(=O)c2ccc(CSc3ccccn3)cc2)c(C)c1 | -9.72%
C[C@H]1CN([C@@H](C)CO)C(=O)c2cc(NC(=O)Cc3cn(C)c4ccccc34)ccc2O[C@H]1CN(C)Cc1ccc(Cl)c(Cl)c1 | 4.82%
C[C@@H]1CN([C@H](C)CO)C(=O)Cc2cc(NC(=O)Cn3cnnn3)ccc2O[C@@H]1CN(C)S(=O)(=O)c1ccc(F)cc1 | 3.99%
CC(C)(C)C(=O)CSc1nc2ccccc2c(=O)n1CC1CC1 | 120% (active)
O=C1O[C@H](c2ccccc2)[C@H](c2ccccc2)N2[C@H]1[C@@H](C(=O)N1CCN(c3ncccn3)CC1)[C@]1(C(=O)Nc3ccccc31)[C@H]2c1ccc(OCCO)cc1 | 69.8%
CCNC(=S)N1CCN(CCN=CC2=C(O)CC(c3ccccc3)CC2=O)CC1 (configuration not stated) | -5.61%
CCCC(O)C#Cc1cnc2c(c1)C(=O)N([C@H](C)CO)C[C@H](C)[C@H](CN(C)Cc1ccc(F)cc1)O2 (some centres not stated) | 94.3% (active)
Cc1ccc(CNC(=O)c2nc3c(nnn3Cc3ccco3)c(=O)[nH]2)cc1 | 27.5%
COc1ccc(NS(=O)(=O)c2ccc3c4c(cccc24)C(=O)S3)cc1 | 35.7%
CC(C)NC(=O)N(C)C[C@H]1Oc2ccc(NS(=O)(=O)c3cn(C)cn3)cc2CC(=O)N([C@@H](C)CO)C[C@H]1C | 1.5%
C[C@@H]1CN([C@H](C)CO)C(=O)c2cc(NC(=O)NC3CCCCC3)ccc2O[C@H]1CN(C)S(C)(=O)=O | -3.72%
CC(C)OC(=O)C1=c2s/c(=C\c3cccnc3)c(=O)n2C(N)=C(C#N)C1c1cccnc1 (configuration not stated) | 104% (active)
C[C@H](CO)N1C[C@H](C)[C@H](CN(C)C(=O)Nc2ccc(C(F)(F)F)cc2)Oc2ccc(NC(=O)Nc3ccccc3)cc2C1=O | 84% (active)
COc1ccc(S(=O)(=O)N(C)C)cc1 | -6.36%
C[C@H](CO)N1C[C@H](C)[C@H](CN(C)C(=O)Nc2ccc(C(F)(F)F)cc2)Oc2ccc(NS(=O)(=O)c3cn(C)cn3)cc2CC1=O | 125% (active)
Cc1c(C(=O)N(Cc2ccccc2)Cc2cccnc2)cnn1-c1ccc(F)cc1 | -9.45%
C=C1C(=O)O[C@H]2C3=C(C)C[C@H](OC(C)=O)C[C@]3(C)CC[C@@H]12 | 210% (active)

Source: PubChem BioAssay AID624156 (Broad Institute, 2012)
